# Results filed as inconclusive are left out. For some assays here: Results with a measured potency or affinity are listed apart. The source made the active and inactive calls. Unless noted, the limit is not given here; nearly all actives have AC50 up to about 26 µM.
# How the values were obtained:
# [1] = test system: Hepatitis C virus NS3 helicase; experiment: blockers of NS3h binding to ssDNA – biochemical, fluorescence polarization, LOPAC1280 library, primary screen (AID 687035; in the data active = inhibition above about 37%); details: Purified HCV NS3 helicase, Cy5-dT15 ssDNA binding fluorescence polarization; stronger effect = higher value; concentration not given here
# [2] = compounds altering Cy5-DNA-NS3h complex signal – biochemical, LOPAC1280, artefact control for HCV NS3 helicase inhibitor project (AID 687037; call rule not given here); details: Cy5-DNA-NS3h complex fluorescence interference counterscreen
# [3] = viability loss in pontine glioma line – cell-based, JHH-DIPG-1, MIPE4.0, CellTiter-Glo, qHTS, dose response (AID 1347062; cut-off not given, nearly all actives have AC50 up to about 27 µM;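 as to AC50: cells exposed to compound for two days before readout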); details: JHH-DIPG-1 viability, CellTiter-Glo ATP luminescence
# [4] = blockers of cellular phospholipid synthesis – cell-based, LOPAC library, screen 4, primary screen (AID 1347384; call rule not given here); details: animal cells, phospholipid biosynthesis inhibition screen; at 10 µM
# [5] = viability loss in pontine glioma line – cell-based, SU-DIPG-XVII, MIPE5.0, CellTiter-Glo, qHTS, dose response (AID 1347060); details: CellTiter-Glo ATP luminescence;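 as to AC50: cells exposed to compound for 48 hours before viability readout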
# [6] = viability loss in pontine glioma line – cell-based, SU-DIPG-XIII, MIPE4.0, CellTiter-Glo, qHTS, dose response (AID 1347061; cut-off not given, nearly all actives have AC50 up to about 37 µM;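 also: cells exposed to compound for 48 hours before readout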); details: CellTiter-Glo ATP luminescence
# [7] = viability loss in pontine glioma line – cell-based, SU-DIPG-IV, MIPE4.0, CellTiter-Glo, qHTS, dose response (AID 1347063; cut-off not given, nearly all actives have AC50 up to about 30 µM;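 also: compound exposure lasted 48 hours before the viability readout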); details: CellTiter-Glo ATP luminescence
# [8] = viability loss in pontine glioma line – cell-based, SU-DIPG-XXV, MIPE5.0, CellTiter-Glo, qHTS, dose response (AID 1347065); details: CellTiter-Glo ATP luminescence;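 also: cells exposed to compound for 48 hours before ATP readout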
# [9] = growth inhibition of DIPG cells – cell-based, MIPE4.0 library, CellTiter-Glo luminescence, qHTS (AID 1347066; cut-off not given, nearly all actives have AC50 up to about 30 µM;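 also: cells exposed to compound for 48 hours before readout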); details: SU-DIPG-VI viability, CellTiter-Glo ATP luminescence
# [10] = JHH-DIPG-1 glioma cell viability, MIPE5.0 library, CellTiter-Glo luminescence, qHTS (AID 1347067); details: JHH-DIPG-1 glioma viability, CellTiter-Glo ATP luminescence;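 also: cells exposed to compound for 48 hours before readout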
# [11] = growth inhibition of DIPG cells – cell-based, MIPE5.0 library, qHTS (AID 1347068; cut-off not given, nearly all actives have IC50 up to about 30 µM;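 as to IC50: cells exposed to compound for 48 hours before viability readout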); details: SU-DIPG-XXV viability
# [12] = growth inhibition, single agents and combos, LFS_MB_1R, cell-based, cisplatin or BGB combos, synergistic combos for chromothripsis tumors (AID 1671452; in the data active = inhibition above about 80%;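 also: cells exposed for 96 hours before readout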); details: LFS_MB_1R medulloblastoma cells, stronger effect = higher value
# [13] = growth inhibition, MDA-MB-436, cell-based, BGB or cisplatin combos, synergistic combos for chromothripsis tumors (AID 1671458; call rule not given here;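 also: cells exposed for 96 hours; 0% = vehicle DMSO and 100% = killing by high DMSO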); details: MDA-MB-436 breast carcinoma growth inhibition, drug combinations, stronger effect = higher value
# [14] = BT084 cell growth, single and combined drugs, ICGC_MB145, cisplatin and BGB IC40 combos (AID 1671461; in the data active = inhibition above about 80%;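 also: cells exposed to drugs for 96 hours; 0% = vehicle DMSO and 100% = high DMSO full killing control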); details: BT084 medulloblastoma cells, drug combinations, stronger effect = higher value
# [15] = RCMB18 cell growth, single agent and combined, cisplatin and BGB IC40 combos (AID 1671462; in the data active = inhibition above about 80%;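 also: cells exposed to compound for four days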); details: RCMB18 medulloblastoma cells, stronger effect = higher value
# [16] = CRL1545 cell growth, single agent and combined, cisplatin and BGB IC20 combos (AID 1671464; in the data active = inhibition above about 80%;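 also: cells exposed to compound for 96 hours before readout; 0% = vehicle DMSO and 100% = high DMSO killing control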); details: CRL1545 osteosarcoma cells, stronger effect = higher value
# [17] = restoration of touch response, mutant HTT neurons – whole organism, C. elegans mechanosensory neurons, N-terminal huntingtin (AID 1599); details: C. elegans polyQ-huntingtin mechanosensory neurons, stronger effect = higher value
# [18] = GFP-Q80 aggregate reduction, neuronal-like cells, cell-based, NGF-treated PC12, GFPQ80 (AID 1614); details: PC12 NGF-treated GFP-polyQ80 inclusion reduction;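 also: lower means fewer inclusions and 0 means no inclusions at all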
# [19] = 75Q-TubH aggregate inhibition, S. cerevisiae, yeast (AID 1616); details: S. cerevisiae 75Q-TubH polyglutamine aggregation suppression; stronger effect = higher value
# [20] = compounds altering viability of human ES cells (AID 493140; call rule not given here;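 also: cells exposed to compounds for four days before counting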); details: human embryonic stem cell survival screen; stronger effect = higher value
# [21] = measured here: combination with BGB IC40, at 0.05 µM
# [22] = measured here: combination with cisplatin, at 0.5 µM
# [23] = measured here: combination with cisplatin, at 5 µM
# [24] = measured here: BGB combination, at 0.5 µM
# [25] = measured here: BGB combination, at 5 µM
# [26] = measured here: cisplatin combination, at 0.5 µM
# [27] = measured here: cisplatin combination, at 5 µM
# [28] = cisplatin combination, at 0.5 µM
# [29] = measured here: BGB IC40 combination 0.05 uM, at 0.05 µM
# [30] = measured here: BGB IC40 combination, at 0.05 µM
# [31] = measured here: with BGB IC20 combination, at 0.5 µM
# [32] = measured here: with cisplatin IC20 combination, at 0.5 µM
structure (smiles),measurement,setting,value
COc1ccccc1OCCNCC(O)COc1cccc2[nH]c3ccccc3c12 (stereo unspecified),inhibition,[1],-2% (inactive)
same,fluorescence ratio (interference),[2],1 (inactive)
same,outcome,[3],inactive
same,outcome,[4],inactive
CC(=O)OCC(CCn1cnc2cnc(N)nc21)COC(C)=O,outcome,[5],inactive
same,outcome,[6],inactive
same,outcome,[3],inactive
same,outcome,[7],inactive
same,outcome,[8],inactive
same,outcome,[9],inactive
same,outcome,[10],inactive
same,outcome,[11],inactive
same,outcome,[4],inactive
same,inhibition,[12]; at 0.5 µM,-6.39% (inactive)
same,inhibition,[12]; [21],-41.8%
same,inhibition,[12]; [22],-15.8%
same,inhibition,[12]; [23],-6.32%
same,inhibition,[13]; at 0.5 µM,-18.3% (inactive)
same,inhibition,[13]; [24],-5.73%
same,inhibition,[13]; [25],-13.3%
same,inhibition,[13]; [26],-45.7%
same,inhibition,[13]; [27],-24.3%
same,inhibition,[14]; at 0.5 µM,-39.8% (inactive)
same,inhibition,[14]; [28],-22.3%
same,inhibition,"[14]; cisplatin combination, at 5 µM",-19.5%
same,inhibition,[14]; [29],-14.8%
same,inhibition,"[14]; single agent, at 5 µM",-21.3%
same,inhibition,[15]; at 0.5 µM,-15.5% (inactive)
same,inhibition,"[15]; cisplatin combo, at 5 µM",-24.5%
same,inhibition,[15]; [30],-9.28%
same,inhibition,[15]; [22],3.82%
same,inhibition,"[15]; single agent, at 5 µM",-35%
same,inhibition,[16]; at 0.5 µM,-2.74% (inactive)
same,inhibition,[16]; [31],4.75%
same,inhibition,[16]; [32],-8.9%
same,inhibition,"[16]; single agent, at 0.05 µM",-17%
same,inhibition,"[16]; single agent, at 5 µM",5.18%
O=C(C1CCCCC1)N1CC(=O)N2CCc3ccccc3C2C1 (stereo unspecified),rescue above control,[17],-8.41
same,inclusion score,[18],2
same,aggregation suppression score,[19],0.607
same,survival,[20],12.2 (inactive)
same,inhibition,[1],-3% (inactive)
same,fluorescence ratio (interference),[2],1 (inactive)
same,AC50,[5],26.3 µM (active)
same,outcome,[6],inactive
same,outcome,[3],inactive
same,outcome,[7],inactive
same,outcome,[8],inactive
same,outcome,[9],inactive
same,outcome,[10],inactive
same,outcome,[11],inactive
same,outcome,[4],inactive
N[C@@H]1CONC1=O,rescue above control,[17],-2.84
same,inclusion score,[18],2
same,aggregation suppression score,[19],1.32
same,survival,[20],4.33 (inactive)
same,inhibition,[1],-2% (inactive)
same,fluorescence ratio (interference),[2],0.9 (inactive)
same,outcome,[5],inactive
same,outcome,[6],inactive
same,outcome,[3],inactive
same,outcome,[7],inactive
same,outcome,[8],inactive
same,outcome,[9],inactive
same,outcome,[10],inactive
same,outcome,[11],inactive
same,outcome,[4],inactive
O=C(O)c1cc(=O)c2c(OCC(O)COc3cccc4oc(C(=O)O)cc(=O)c34)cccc2o1,rescue above control,[17],9.88
same,inclusion score,[18],1
same,aggregation suppression score,[19],1.35
same,survival,[20],1.67 (inactive)
same,outcome,[5],inactive
same,outcome,[6],inactive
same,outcome,[3],inactive
same,outcome,[7],inactive
same,outcome,[9],inactive
same,outcome,[10],inactive
same,outcome,[11],inactive
CCN(Cc1ccncc1)C(=O)C(CO)c1ccccc1 (stereo unspecified),rescue above control,[17],-3.59
same,inclusion score,[18],1
same,aggregation suppression score,[19],1.36
same,survival,[20],16.4 (inactive)
same,inhibition,[1],-6% (inactive)
same,fluorescence ratio (interference),[2],0.9 (inactive)
same,outcome,[4],inactive
O=C(O)CCCc1ccccc1,inhibition,[12]; at 0.5 µM,-18.6% (inactive)
same,inhibition,[12]; [21],-25.4%
same,inhibition,[12]; [22],-26.8%
same,inhibition,[12]; [23],-16.2%
same,inhibition,[13]; at 0.5 µM,-11.5% (inactive)
same,inhibition,[13]; [24],-6.89%
same,inhibition,[13]; [25],-6.08%
same,inhibition,[13]; [26],-24.1%
same,inhibition,[13]; [27],-11.2%
same,inhibition,[14]; at 0.5 µM,-24.2% (inactive)
same,inhibition,[14]; [28],2.11%
same,inhibition,"[14]; cisplatin combination, at 5 µM",-2.13%
same,inhibition,[14]; [29],-5.38%
same,inhibition,"[14]; single agent, at 5 µM",-9.5%
same,inhibition,[15]; at 0.5 µM,-15.3% (inactive)
same,inhibition,"[15]; cisplatin combo, at 5 µM",-6.28%
same,inhibition,[15]; [30],-18%
same,inhibition,[15]; [22],-7.69%
same,inhibition,"[15]; single agent, at 5 µM",28.4%
same,inhibition,[16]; at 0.5 µM,-23.7% (inactive)
same,inhibition,[16]; [31],-4.31%
same,inhibition,[16]; [32],-36.4%
same,inhibition,"[16]; single agent, at 0.05 µM",-12.3%
same,inhibition,"[16]; single agent, at 5 µM",9.33%
CC1Cc2ccccc2N1NC(=O)c1ccc(Cl)c(S(N)(=O)=O)c1 (stereo unspecified),rescue above control,[17],19
same,inclusion score,[18],2
same,aggregation suppression score,[19],1.3
same,outcome,[5],inactive
same,outcome,[6],inactive
same,outcome,[3],inactive
same,outcome,[7],inactive
same,outcome,[10],inactive
same,outcome,[11],inactive
NNCCc1ccccc1,rescue above control,[17],-3.55
same,inclusion score,[18],2
same,aggregation suppression score,[19],1.47
same,survival,[20],9.5 (inactive)
same,inhibition,[1],-1% (inactive)
same,fluorescence ratio (interference),[2],0.9 (inactive)
same,outcome,[5],inactive
same,AC50,[6],9.35 µM (active)
same,outcome,[3],inactive
same,AC50,[7],13.2 µM (active)
same,outcome,[8],inactive
same,outcome,[9],inactive
same,outcome,[10],inactive
same,outcome,[11],inactive
same,outcome,[4],inactive
O=C1c2c(O)ccc(O)c2C(=O)c2c(NCCNCCO)ccc(NCCNCCO)c21,rescue above control,[17],0
same,aggregation suppression score,[19],-1.69
same,survival,[20],0.583 (inactive)
same,inhibition,[1],119% (active)
same,fluorescence ratio (interference),[2],0.5 (active)
same,AC50,[5],0.417 µM (active)
same,AC50,[6],18.7 µM (active)
same,AC50,[3],2.35 µM (active)
same,AC50,[7],6.62 µM (active)
same,AC50,[8],11.8 µM (active)
same,AC50,[9],23.5 µM (active)
same,IC50,[11],18.6 µM (active)
same,outcome,[4],inactive
same,inhibition,[12]; at 0.5 µM,-4.33% (inactive)
same,inhibition,[12]; [21],1.71%
same,inhibition,[12]; [22],72.8%
same,inhibition,[12]; [23],94.2%
same,inhibition,[13]; at 0.5 µM,53.4% (inactive)
same,inhibition,[13]; [24],42.1%
same,inhibition,[13]; [25],93.8%
same,inhibition,[13]; [26],45.8%
same,inhibition,[13]; [27],95.6%
same,inhibition,[14]; at 0.5 µM,-10.6% (inactive)
same,inhibition,[14]; [28],42.8%
same,inhibition,"[14]; cisplatin combination, at 5 µM",49.8%
same,inhibition,[14]; [29],-13%
same,inhibition,"[14]; single agent, at 5 µM",75.3%
same,inhibition,[15]; at 0.5 µM,-1.35% (inactive)
same,inhibition,"[15]; cisplatin combo, at 5 µM",70.8%
same,inhibition,[15]; [30],-3.01%
same,inhibition,[15]; [22],-18.9%
same,inhibition,"[15]; single agent, at 5 µM",55.2%
same,inhibition,[16]; at 0.5 µM,65.5% (inactive)
same,inhibition,[16]; [31],74%
same,inhibition,[16]; [32],61.2%
same,inhibition,"[16]; single agent, at 0.05 µM",43.2%
same,inhibition,"[16]; single agent, at 5 µM",99.2%
CC(=O)CC(c1ccccc1)c1c(O)c2ccccc2oc1=O (stereo unspecified),rescue above control,[17],-6.3
same,inclusion score,[18],2
same,aggregation suppression score,[19],0.635
same,outcome,[5],inactive
same,outcome,[6],inactive
same,outcome,[7],inactive
same,outcome,[8],inactive
same,outcome,[9],inactive
same,outcome,[10],inactive
same,outcome,[11],inactive
NS(=O)(=O)c1cc2c(cc1Cl)NCNS2(=O)=O,rescue above control,[17],7.5
same,inclusion score,[18],2
same,aggregation suppression score,[19],0.805
same,survival,[20],7.5 (inactive)
same,inhibition,[1],-1% (inactive)
same,fluorescence ratio (interference),[2],1 (inactive)
same,outcome,[5],inactive
same,outcome,[6],inactive
same,outcome,[3],inactive
same,outcome,[7],inactive
same,outcome,[8],inactive
same,outcome,[9],inactive
same,outcome,[10],inactive
same,outcome,[11],inactive
same,outcome,[4],inactive
O=C(O)c1cccnc1,rescue above control,[17],2.74
same,inclusion score,[18],2
same,aggregation suppression score,[19],1.88
same,survival,[20],4 (inactive)
same,outcome,[5],inactive
same,outcome,[6],inactive
same,outcome,[3],inactive
same,outcome,[8],inactive
same,outcome,[9],inactive
same,outcome,[10],inactive
same,outcome,[11],inactive
